Inconclusive results are not listed. Active and inactive are the calls of the source. Unless noted, the call rests on the fitted dose curve.
Assays:
[1] = Nuclear factor erythroid 2-related factor 2/antioxidant responsive element (Nrf2/ARE) small molecule agonists: qHTS cell viability counter screen in human keratinocytes (AID 1919968; active means well fitted curve in the direction sought with a large enough effect in the repeat runs; an effect the other way counts as inactive or inconclusive; further: nearly all actives have a fitted effect of over 55% in size; further: potency means the concentration at half of the fitted maximal effect)
Outline: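 Stably transfected HaCaT (KeratinoSens), 1,500/well. Test agents in DMSO were applied for 23 h, 37 C/5% CO2. CellTiter-Fluor was incubated 1 h before the fluorescence read.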

[2] = Nuclear factor erythroid 2-related factor 2/antioxidant responsive element (Nrf2/ARE) small molecule agonists: luciferase reporter gene qHTS assay in human keratinocytes (AID 1919969); further: nearly all actives have a fitted effect of over 35% in size; further: potency means the concentration at half of the fitted maximal effect
[3] = target: Gonadotropin-releasing hormone receptor (Homo sapiens) (UniProt P30968); assay: Human gonadotropin-releasing hormone receptor (GnRHR) small molecule agonists, calcium flux assay in GnRHR-HEK293 cells (AID 1920063); further: nearly all actives have a fitted effect of over 35% in size; further: potency means the concentration at half of the fitted maximal effect
Sequence of Gonadotropin-releasing hormone receptor (Homo sapiens) (P30968 whole entry, looked up): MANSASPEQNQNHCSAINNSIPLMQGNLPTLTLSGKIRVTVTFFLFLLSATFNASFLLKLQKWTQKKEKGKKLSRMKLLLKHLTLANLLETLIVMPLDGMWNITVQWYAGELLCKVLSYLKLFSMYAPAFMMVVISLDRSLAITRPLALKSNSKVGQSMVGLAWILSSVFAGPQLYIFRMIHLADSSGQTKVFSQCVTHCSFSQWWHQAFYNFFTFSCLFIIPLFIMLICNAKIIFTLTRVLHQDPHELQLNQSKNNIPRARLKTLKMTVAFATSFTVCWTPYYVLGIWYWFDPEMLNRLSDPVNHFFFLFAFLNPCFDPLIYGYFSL
Outline: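 Stable human GnRHR HEK293 line. 18 h plating, then calcium dye for 1 h at 37 C. Agonist-mode compound addition from DMSO stocks; fluorescence monitored 3 min.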

[4] = target: KiSS-1 receptor (Homo sapiens) (UniProt Q969F8); assay: Human kisspeptin (KISS1R) small molecule agonists, calcium flux assay in KISS1R-HEK293 cells (AID 1920064; active means well fitted curve in the direction sought with a large enough effect in the repeat runs; an effect the other way counts as inactive or inconclusive)
Sequence of KiSS-1 receptor (Homo sapiens) (Q969F8 whole entry, looked up): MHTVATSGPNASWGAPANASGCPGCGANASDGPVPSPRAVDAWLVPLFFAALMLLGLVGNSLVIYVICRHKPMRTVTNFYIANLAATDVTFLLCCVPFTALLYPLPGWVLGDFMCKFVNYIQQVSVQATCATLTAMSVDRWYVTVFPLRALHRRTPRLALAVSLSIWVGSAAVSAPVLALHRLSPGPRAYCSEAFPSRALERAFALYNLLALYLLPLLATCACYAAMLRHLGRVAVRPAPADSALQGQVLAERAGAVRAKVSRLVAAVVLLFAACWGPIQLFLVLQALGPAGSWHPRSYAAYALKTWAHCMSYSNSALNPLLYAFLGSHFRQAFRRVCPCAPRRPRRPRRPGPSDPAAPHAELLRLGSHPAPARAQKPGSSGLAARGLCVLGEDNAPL
Outline: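 After overnight (18 h) culture at 37 C/5% CO2, human KISS1R-HEK293 cells received calcium dye for 1 h, then test compound; emission at 540 nm (excitation 480 nm) was tracked for 3 min.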

[5] = G protein-coupled receptor (GPCR) small molecule agonists, calcium flux assay: HEK293 wild type cell line counter screen (AID 1920065)
Outline: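 Following 18 h incubation at 37 C/5% CO2, plates got calcium dye for 1 h; compounds, ATP or DMSO were then pinned in and fluorescence followed kinetically (480/540 nm).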

[6] = p53 small molecule agonists, cell-based qHTS assay with human liver microsomes (AID 1963577)
Outline: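 Cells carrying a p53-responsive bla reporter were rested 5 h (37 C, 5% CO2) before compound transfer. Human liver microsomes plus NADPH, 0.5 mg/mL final apiece, supplied metabolism during the 16 h 37 C exposure.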

[7] = p53 small molecule agonists, cell-based qHTS assay with rat liver microsomes (AID 1963578)
Outline: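 Fluorescence from a beta-lactamase reporter under a p53 response element was measured after cells had been incubated 16 h at 37 C with test compound and rat liver microsomes plus NADPH (0.5 mg/mL final each).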

[8] = p53 small molecule agonists, cell-based qHTS assay with human liver microsomes: qHTS cell viability counter screen (AID 1963579); further: nearly all actives have a fitted effect of over 45% in size; further: potency means the concentration at half of the fitted maximal effect
Outline: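 Seed p53RE-bla cells at 4,000 per well; incubate 5 h at 37 C; add compound, human liver microsomes and NADPH; incubate 16 h at 37 C; add CellTiter-Glo; after 30 min at room temperature, read luminescence.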

[9] = p53 small molecule agonists, cell-based qHTS assay (AID 1963582; active means well fitted activation curve with a large enough effect in the signal ratio in the repeat runs, not every such curve was filed as active; the % refers to the signal ratio)
Outline: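 Measured: fluorescence from cleaved LiveBLAzer substrate. System: p53RE-bla cells, 16 h compound treatment at 37 C, 2 h substrate step at room temperature.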

[10] = target: 5-hydroxytryptamine receptor 2A (Homo sapiens) (UniProt P28223); assay: 5-hydroxytryptamine receptor 2A (HTR2A) small molecule antagonists, cell-based qHTS assay (AID 1963586); further: nearly all actives have a fitted effect of over 45% in size
Sequence of 5-hydroxytryptamine receptor 2A (Homo sapiens) (P28223 whole entry, looked up): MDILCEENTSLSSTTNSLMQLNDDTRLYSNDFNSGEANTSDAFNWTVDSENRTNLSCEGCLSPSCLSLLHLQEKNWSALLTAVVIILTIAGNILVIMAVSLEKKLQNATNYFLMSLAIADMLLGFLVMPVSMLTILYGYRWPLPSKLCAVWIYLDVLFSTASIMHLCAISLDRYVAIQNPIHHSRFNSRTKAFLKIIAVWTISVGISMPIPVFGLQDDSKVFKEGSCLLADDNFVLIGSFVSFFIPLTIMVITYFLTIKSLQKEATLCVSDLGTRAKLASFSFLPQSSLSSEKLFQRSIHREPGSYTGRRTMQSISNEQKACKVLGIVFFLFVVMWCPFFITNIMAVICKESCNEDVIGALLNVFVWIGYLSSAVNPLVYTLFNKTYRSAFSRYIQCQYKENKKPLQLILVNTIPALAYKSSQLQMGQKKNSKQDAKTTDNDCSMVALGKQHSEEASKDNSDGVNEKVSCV
Outline: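 CHO cells stably expressing human HTR2A were plated for 18 h at 37 C, then loaded with calcium dye for 1 h. Compounds were preincubated 5 min at room temperature before DOI (4 nM solution) was added. Kinetic fluorescence was read for 3 min.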

[11] = target: 5-hydroxytryptamine receptor 2A (Homo sapiens) (UniProt P28223); assay: 5-hydroxytryptamine receptor 2A (HTR2A) small molecule agonists, cell-based qHTS assay (AID 1963587); further: nearly all actives have a fitted effect of over 30% in size
Outline: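 Kinetic calcium-flux fluorescence (2 min, 1 sec intervals) after compound addition in agonist mode. HTR2A-CHO cells were cultured 18 h, then dye-loaded 1 h at 37 C.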

[12] = target: Muscarinic acetylcholine receptor M1 (Homo sapiens) (UniProt P11229); assay: Cholinergic receptor muscarinic 1 (CHRM1) small molecule agonists, cell-based qHTS assay (AID 1963589); further: nearly all actives have a fitted effect of over 35% in size
Sequence of Muscarinic acetylcholine receptor M1 (Homo sapiens) (P11229 whole entry, looked up): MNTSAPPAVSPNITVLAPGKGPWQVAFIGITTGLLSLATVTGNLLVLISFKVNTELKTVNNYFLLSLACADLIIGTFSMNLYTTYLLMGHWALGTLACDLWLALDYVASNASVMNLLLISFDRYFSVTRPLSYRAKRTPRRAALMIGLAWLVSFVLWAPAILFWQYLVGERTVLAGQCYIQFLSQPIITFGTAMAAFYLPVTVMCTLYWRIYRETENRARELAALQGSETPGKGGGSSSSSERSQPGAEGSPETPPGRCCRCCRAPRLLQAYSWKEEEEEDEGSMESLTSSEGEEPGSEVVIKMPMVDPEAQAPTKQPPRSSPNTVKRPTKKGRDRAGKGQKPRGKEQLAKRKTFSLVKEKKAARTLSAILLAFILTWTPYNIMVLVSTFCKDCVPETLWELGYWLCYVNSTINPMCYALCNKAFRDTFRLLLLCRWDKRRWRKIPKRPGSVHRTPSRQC
Outline: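 Kinetic fluorescence (1 s intervals) of calcium-sensitive dye in human M1 CHO cells after compound addition; cells pre-incubated 18 h at 37 C/5% CO2 and dye-loaded 1 h.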

[13] = target: Beta-2 adrenergic receptor (Homo sapiens) (UniProt P07550); assay: Adrenergic beta2 receptor (ADRB2) small molecule antagonists, cell-based qHTS assay (AID 1963592); further: series mostly up to about 92 µM; nearly all actives have a fitted effect of over 50% in size
Sequence of Beta-2 adrenergic receptor (Homo sapiens) (P07550 whole entry, looked up): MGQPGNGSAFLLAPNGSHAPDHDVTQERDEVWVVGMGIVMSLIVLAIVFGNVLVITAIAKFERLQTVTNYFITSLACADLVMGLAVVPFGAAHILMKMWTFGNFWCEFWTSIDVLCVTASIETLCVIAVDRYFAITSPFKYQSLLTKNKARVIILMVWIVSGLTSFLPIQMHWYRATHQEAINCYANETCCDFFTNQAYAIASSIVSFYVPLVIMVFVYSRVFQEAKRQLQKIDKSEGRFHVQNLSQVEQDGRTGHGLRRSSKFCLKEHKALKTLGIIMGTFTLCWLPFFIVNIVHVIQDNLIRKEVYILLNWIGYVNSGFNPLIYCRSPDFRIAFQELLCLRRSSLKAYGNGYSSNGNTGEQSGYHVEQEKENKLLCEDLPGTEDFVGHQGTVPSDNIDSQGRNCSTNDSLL
Outline: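 Assay format: CHO-ADRB2 cells, 18-20hr seeding at 37C/5% CO2, then compound plus 1nM isoproterenol agonist mix for 0.5hr RT. Homogeneous time-resolved fluorescence cAMP detection after 1hr, expressed as 665/615 nm ratio.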

[14] = target: D(2) dopamine receptor (Homo sapiens) (UniProt P14416); assay: Dopamine D2 receptor (DRD2) small molecule agonists, cell-based qHTS assay (AID 1963594); further: nearly all actives have a fitted effect of over 35% in size
Sequence of D(2) dopamine receptor (Homo sapiens) (P14416 whole entry, looked up): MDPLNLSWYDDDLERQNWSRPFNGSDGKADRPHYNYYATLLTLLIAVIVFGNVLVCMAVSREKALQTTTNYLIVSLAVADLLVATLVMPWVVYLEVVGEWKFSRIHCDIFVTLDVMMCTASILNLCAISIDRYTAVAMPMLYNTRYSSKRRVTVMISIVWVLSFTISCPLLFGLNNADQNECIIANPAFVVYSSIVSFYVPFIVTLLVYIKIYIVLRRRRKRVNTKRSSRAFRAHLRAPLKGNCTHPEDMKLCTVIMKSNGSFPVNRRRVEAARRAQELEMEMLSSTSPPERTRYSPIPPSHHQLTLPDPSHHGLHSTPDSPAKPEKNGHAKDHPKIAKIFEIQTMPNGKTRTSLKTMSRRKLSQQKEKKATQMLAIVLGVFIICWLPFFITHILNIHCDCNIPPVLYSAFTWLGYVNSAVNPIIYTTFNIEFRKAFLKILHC
Outline: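 cAMP accumulation in DRD2-HEK293 cells measured by HTRF after 1 h detection; compounds added 10 min before NKH477 (200nM […]) forskolin-analogue stimulation, 30 min at room temperature, with Ro20-1724 present at 0.1 mM final.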

[15] = target: D(2) dopamine receptor (Homo sapiens) (UniProt P14416); assay: Dopamine D2 receptor (DRD2) small molecule antagonists, cell-based qHTS assay (AID 1963595; active means well fitted inhibition curve with a large enough effect in the signal ratio in the repeat runs, with a control signal flat; the % refers to the signal ratio)
Outline: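 Cells were plated and grown for 24 h at 37 °C. Ro20-1724 (0.1 mM final) went in first, then compound for 10 min. NKH477 (200 nM) with quinpirole (12 nM) followed for 30 min at RT, then HTRF detection reagents for 1 h.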

[16] = target: Beta-2 adrenergic receptor (Homo sapiens) (UniProt P07550); assay: Adrenergic beta2 receptor (ADRB2) small molecule agonists, cell-based qHTS assay (AID 1963593);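 further: CHO cells stably overexpressing human ADRB2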
Outline: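 CHO cells stably over-expressing ADRB2 were plated overnight at 37C, then dosed with compounds plus a stimulation mix containing 100uM IBMX and 25uM Ro-20-1724 for 0.5hr at room temperature. cAMP was measured by HTRF competition, 1hr.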

[17] = p53 small molecule agonists, cell-based qHTS assay: qHTS cell viability counter screen (AID 1963581); further: nearly all actives have a fitted effect of over 45% in size
Outline: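 qHTS counter screen: 16 h compound exposure at 37 C of p53RE-bla HCT-116 cells (4,000 per well, seeded 5 h prior), cell viability by ATP luminescence.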

[18] = target: Muscarinic acetylcholine receptor M1 (Homo sapiens) (UniProt P11229); assay: Cholinergic receptor muscarinic 1 (CHRM1) small molecule antagonists, cell-based qHTS assay (AID 1963588); further: nearly all actives have a fitted effect of over 40% in size
Outline: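 Compounds were tested at 15 concentrations in three independent runs. Dye-loaded CHRM1-CHO cells were exposed 5 min at room temperature before stimulation by acetylcholine added at 50nM. Intracellular calcium was read kinetically on FDSS for 3 min.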

[19] = cAMP Responsive Elements (CRE) small molecule antagonists, cell-based qHTS assay (AID 1963591; active means well fitted inhibition curve with a large enough effect in the signal ratio in the repeat runs, not every such curve was filed as active; the % refers to the signal ratio; further: potency means the concentration at half of the fitted maximal effect)
Outline: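 Reporter line CRE-bla HEK 293T in dialyzed-FBS DMEM; cells preincubated 18 h, treated 3 h with compound plus NKH477 (0.25 uM final); LiveBLAzer FRET, 2 h RT.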

[20] = cAMP Responsive Elements (CRE) small molecule agonists, cell-based qHTS assay (AID 1963590)
Outline: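 Test agents in DMSO were incubated 3 h at 37 C/5% CO2 with CRE-bla HEK 293T cells seeded 18 h earlier; LiveBLAzer B/G FRET substrate was added and read after 2 h at room temperature.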

Measured: Potency

CCOC(=O)COC(=O)c1ccccc1C(=O)OCC
not listed: [16] | [17] | [18] | [19] | [20]
inactive: all other assays above

C[C@@]12C(=O)OC(=O)[C@]1(C)C1CCC2O1
active: [1] 16.8 µM
inactive: [2] | [3] | [4] | [5] | [6] | [7] | [8] | [16] | [15]

Cc1nc(-c2ccc(Cl)cc2)oc1COC(C)(C)C(=O)O
not listed: [8] | [20]
inactive: all other assays above

CCOc1ccc([N+](=O)[O-])cc1
active: [1] 62 µM | [8] 41.4 µM | [19] 55.3 µM
not listed: [9] | [10] | [11] | [15] | [16] | [17]
inactive: all other assays above

Oc1ccc(C(O)CNCCCCCCNCC(O)c2ccc(O)c(O)c2)cc1O (stereo unspecified)
active: [3] 0.0756 µM
not listed: [8] | [15] | [16] | [20]
inactive: all other assays above

CC[N+](CC)(CC)Cc1ccccc1
not listed: [8] | [16]
inactive: all other assays above

C[N+](C)(C)CC(O)CC(=O)[O-] (stereo unspecified)
not listed: [10] | [11] | [12] | [17] | [18]
inactive: all other assays above

O=C(Nc1ccccc1)c1ccccc1O
active: [2] 61.1 µM
not listed: [8] | [16]
inactive: all other assays above

c1ccc(-c2nn[nH]n2)cc1
not listed: [8] | [15] | [16]
inactive: all other assays above

From PubChem BioAssay (Tox21)
